Test results as given in the supplement of paper PMC12645437, “Orthogonal IMiD-Degron Pairs Induce Selective Protein Degradation in Cells” (ACS Chemical Biology, 2025).
Over roughly 8,300 sequences, “log2 fold change of degron read counts, EGFP-low vs EGFP+ sorted cells (limma voom), compound-induced degradation” has its median near -1.1; the highest 2% begin near 3.2. Shown is part of a subset that was picked to be rich in the highest values.

B1: 46L_47T_49N_50Q_52G_53F_54L_55C_67L_, Q9UKT9 (peptide)
chain: LTCNQCGFLCTQKGNLLRHIKL
B2: 46F_47F_49P_50V_52G_53A_54G_55F_67L_, Q9UKT9 (peptide)
chain: FFCPVCGAGFTQKGNLLRHIKL
B3: 46F_47C_49P_50V_52G_53A_54G_55F_67L_, Q9UKT9 (peptide)
chain: FCCPVCGAGFTQKGNLLRHIKL
B4: 46F_47G_49P_50V_52G_53A_54G_55F_67L_, Q9UKT9 (peptide)
chain: FGCPVCGAGFTQKGNLLRHIKL
B5: 46F_47V_49P_50V_52G_53A_54G_55F_67L_, Q9UKT9 (peptide)
chain: FVCPVCGAGFTQKGNLLRHIKL
B6: 46F_47A_49P_50V_52G_53A_54G_55F_67L_, Q9UKT9 (peptide)
chain: FACPVCGAGFTQKGNLLRHIKL
B7: 46F_47R_49P_50V_52G_53A_54G_55F_67L_, Q9UKT9 (peptide)
chain: FRCPVCGAGFTQKGNLLRHIKL
B8: 46F_47Y_49P_50V_52G_53A_54G_55F_67L_, Q9UKT9 (peptide)
chain: FYCPVCGAGFTQKGNLLRHIKL
B9: 46F_47H_49P_50V_52G_53A_54G_55F_67L_, Q9UKT9 (peptide)
chain: FHCPVCGAGFTQKGNLLRHIKL
B10: 46F_47Q_49P_50V_52G_53A_54G_55F_67L_, Q9UKT9 (peptide)
chain: FQCPVCGAGFTQKGNLLRHIKL
B11: 46L_47H_49N_50Q_52G_53F_54W_55C_67L_, Q9UKT9 (peptide)
chain: LHCNQCGFWCTQKGNLLRHIKL
B12: 46F_47R_49P_50I_52G_53H_54H_55F_67L_, Q9UKT9 (peptide)
chain: FRCPICGHHFTQKGNLLRHIKL
B13: 46F_47E_49E_50I_52G_53A_54N_55F_67L_, Q9UKT9 (peptide)
chain: FECEICGANFTQKGNLLRHIKL
B14: 46F_47Q_49E_50I_52G_53A_54N_55F_67L_, Q9UKT9 (peptide)
chain: FQCEICGANFTQKGNLLRHIKL
B15: 46F_47S_49E_50I_52G_53A_54N_55F_67L_, Q9UKT9 (peptide)
chain: FSCEICGANFTQKGNLLRHIKL
B16: 46F_47L_49E_50I_52G_53A_54N_55F_67L_, Q9UKT9 (peptide)
chain: FLCEICGANFTQKGNLLRHIKL
B17: 46F_47N_49E_50I_52G_53A_54N_55F_67L_, Q9UKT9 (peptide)
chain: FNCEICGANFTQKGNLLRHIKL
B18: 46F_47G_49E_50I_52G_53A_54N_55F_67L_, Q9UKT9 (peptide)
chain: FGCEICGANFTQKGNLLRHIKL
B19: 46F_47Y_49E_50I_52G_53A_54N_55F_67L_, Q9UKT9 (peptide)
chain: FYCEICGANFTQKGNLLRHIKL
B20: 46F_47A_49E_50I_52G_53A_54N_55F_67L_, Q9UKT9 (peptide)
chain: FACEICGANFTQKGNLLRHIKL
B21: 46F_47W_49E_50I_52G_53A_54N_55F_67L_, Q9UKT9 (peptide)
chain: FWCEICGANFTQKGNLLRHIKL
B22: 46F_47K_49E_50I_52G_53A_54N_55F_67L_, Q9UKT9 (peptide)
chain: FKCEICGANFTQKGNLLRHIKL
B23: 46F_47F_49E_50I_52G_53A_54N_55F_67L_, Q9UKT9 (peptide)
chain: FFCEICGANFTQKGNLLRHIKL
B24: 46F_47T_49E_50I_52G_53A_54N_55F_67L_, Q9UKT9 (peptide)
chain: FTCEICGANFTQKGNLLRHIKL
B25: 46F_47C_49E_50Q_52G_53A_54M_55F_67L_, Q9UKT9 (peptide)
chain: FCCEQCGAMFTQKGNLLRHIKL
B26: 46F_47H_49N_50V_52G_53A_54R_55F_67L_, Q9UKT9 (peptide)
chain: FHCNVCGARFTQKGNLLRHIKL
B27: 46L_47N_49P_50I_52G_53F_54L_55C_67L_, Q9UKT9 (peptide)
chain: LNCPICGFLCTQKGNLLRHIKL
B28: 46F_47Q_49S_50V_52G_53H_54D_55F_67L_, Q9UKT9 (peptide)
chain: FQCSVCGHDFTQKGNLLRHIKL

Molecular target: T1, CRBN, Q96SW2
T1 chain: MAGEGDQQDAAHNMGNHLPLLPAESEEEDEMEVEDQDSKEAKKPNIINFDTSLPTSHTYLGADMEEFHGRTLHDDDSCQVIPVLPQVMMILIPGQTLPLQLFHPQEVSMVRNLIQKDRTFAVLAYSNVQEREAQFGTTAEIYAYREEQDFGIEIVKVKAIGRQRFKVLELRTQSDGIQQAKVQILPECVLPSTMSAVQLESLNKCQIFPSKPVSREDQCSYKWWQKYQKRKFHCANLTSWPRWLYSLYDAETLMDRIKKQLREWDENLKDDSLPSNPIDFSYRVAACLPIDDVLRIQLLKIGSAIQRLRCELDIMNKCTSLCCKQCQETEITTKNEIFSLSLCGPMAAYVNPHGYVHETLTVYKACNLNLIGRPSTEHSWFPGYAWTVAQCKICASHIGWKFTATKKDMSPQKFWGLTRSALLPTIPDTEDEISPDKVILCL
Experiment: log2 fold change of degron read counts, EGFP-low vs EGFP+ sorted cells (limma voom), compound-induced degradation; higher = more compound-induced degradation of the degron-EGFP fusion; degrons are variants of IKZF1/3 zinc finger 2; compound dose not given here
Details: Jurkat, 18 h

[1] = compound: compound 19 (5-tert-butyl-thalidomide)
[2] = compound: compound 22 (5-morpholino-thalidomide)
[3] = compound: compound 33 (diphenyl IMiD analogue)
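Further: pooled lentiviral library of zinc finger degron-EGFP fusions in mCherry-positive Jurkat cells, FACS-sorted after compound exposure, with degron abundance counted by next-generation sequencing.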

Row | Sequence | log2 fold change of degron read counts [1] | log2 fold change of degron read counts [2] | log2 fold change of degron read counts [3] | log2 fold change of degron read counts (compound: thalidomide)
1 | B1 | -2.17 | -2.63 | -2.25 | -1.91
2 | B2 | 3.15 | 2.03 | 1.8 | 0.528
3 | B3 | 2.96 | 1.65 | 1.8 | 1.26
4 | B4 | 3.26 | 1.13 | 2.32 | 0.332
5 | B5 | 0.554 | 2.67 | 1.71 | 2.79
6 | B6 | 3.42 | 1.04 | 0.678 | 0.677
7 | B7 | 2.32 | 1.95 | 2.25 | 1.72
8 | B8 | 3.05 | 2.07 | 2.22 | -0.0832
9 | B9 | 2.85 | 1.03 | 2.35 | -0.326
10 | B10 | 2.21 | 2.03 | 1.81 | 3.38
11 | B11 | -0.827 | -1.3 | -1.08 | -0.88
12 | B12 | -2.39 | -2.52 | -1.52 | -1.56
13 | B13 | 0.0673 | -1.05 | 2.35 | 2.43
14 | B14 | 0.735 | 1.47 | 1.94 | 3.59
15 | B15 | 2.11 | 1.59 | 1.31 | 0.441
16 | B16 | 0.58 | -0.667 | 1.21 | 1.75
17 | B17 | 2.42 | 0.457 | -0.158 | -0.463
18 | B18 | 1.01 | 0.765 | 1.12 | 0.771
19 | B19 | 3.74 | 3.68 | 2.63 | 1.54
20 | B20 | 2.93 | 1.89 | 1.07 | 0.575
21 | B21 | 3.41 | 3.78 | 2.28 | 1.57
22 | B22 | -1.06 | -1.95 | -2.41 | -0.806
23 | B23 | 3.08 | 3.63 | 1.75 | 1.6
24 | B24 | 0.227 | 1.78 | 1.46 | 2.43
25 | B25 | -1.3 | -2.03 | -0.276 | -1.41
26 | B26 | 0.139 | -0.199 | -0.986 | -1.05
27 | B27 | -0.106 | 0.152 | 0.208 | 0.391
28 | B28 | -3.43 | -3.8 | -3.18 | -3.17
